From PubChem BioAssay (NCI) come the findings set out here.

The panel holds about 83,000 compounds, 20% with a hit somewhere; the sample as a whole holds those more often.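 Values shown are percent growth following 48 h exposure of cells in 96-well plates to a single concentration of compound; below 10 was considered active.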 Unmarked numbers belong to inactive results. Activity calls are given as the source filed them.

For the first experiment, the system named is OVCAR-5 ovarian. The experiment can be described thus: NCI-60 one-dose screen, 48 h (100 = growth as untreated, 0 = no growth, -100 = all killed). Particulars: 10 µM unless noted.
For the compound `CC(=O)C1=C(O)C=C2Oc3c(C(=O)/C=C/c4ccccc4)c(O)c(C)c(O)c3[C@]2(C)C1=O`, the growth was 78.7%.
Still for that read-out and setting: then `Cn1c(=O)c2c(ncn2CC[N+](C)(C)C)n(C)c1=O`, with 105%.
The same measure, in the same setting: then `OC(c1cc(-c2ccccc2)nc2ccc(Cl)cc12)C1CCCCN1` (stereo unspecified), with 58.8%.

The test system of the next experiment is OVCAR-4 ovarian. Described as above. To be noted: 10 µM unless noted.
On to `CC[n+]1ccc2c(c1)C(=O)c1nccc3c1c-2nc1ccccc13`, for which the growth is -67.7% (active).
Regarding `COc1ccc(-c2csc(NC(=O)CN3CCN(c4cc5c(cc4F)c(=O)c(C(=O)O)cn5C4CC4)CC3)n2)cc1`, the growth was 40.8%.
Still for that read-out and setting: then `O=C1c2cc3c(cc2-c2c1c1cc(F)c(F)cc1c(=O)n2C[C@H](O)CO)OCO3`, with 7.88% (active); and `Cn1c2ccccc2c2c3c(c4c5ccccc5n(CCCCCC#N)c4c21)C(=O)N(O)C3=O`, with 28.4%; and `CCOC(=O)c1c2c(n3ccc(NC(=O)CCN4CCOCC4)cc13)C(=O)c1ncccc1C2=O`, with 37%.
Same read-out and setting: then `Oc1ccccc1N=Cc1c(O)ccc2ccccc12`, with 74.8%; and `O=c1ccc2cc3ccccc3cc2[nH]1`, with 95.1%; and `O=C(Nc1ccc(Oc2ccc(F)cc2)c(Cl)c1)c1cccnc1`, with 85.2%.
For the compound `CCCCCCCCCc1cc(CN2CCCCC2)c(O)c(CN2CCCCC2)c1`, the growth was 41.3%.
The same measure, in the same setting: then `CC/C(Cc1ccccc1)=C(\c1ccc(OCCN2CCCC2)cc1)c1ccc(OC(C)=O)cc1`, with 79%.
The same measure, in the same setting: then `C=C1CC[C@@H]2[C@](C)(COC(C)=O)[C@H](OC(C)=O)CC[C@@]2(C)[C@@H]1CC(Nc1ccc(S(=O)(=O)Nc2nc(C)cc(C)n2)cc1)C1=CCOC1=O` (stereo partly specified), with 65%; and `COc1ccc2c(c1)C(=O)/C(=C/c1cccc(OCC(=O)Nc3nc4c(s3)CCCC4)c1)O2`, with 8.81% (active); and `O=C([C@@H](COCc1ccccc1)N1C(=O)[C@@H](N2C(=O)OC[C@@H]2c2ccccc2)[C@H]1/C=C/c1ccccc1)N1CCC(CCN2CCCCC2)CC1`, with 86.8%.
Consider `O=c1[nH]c(-c2ccccn2)nc2sc3c(c12)CCCCC3`, for which the growth is 23.6%.
Still for that read-out and setting: then `NC1=CC(=O)C(=O)c2ccccc21`, with 69.3%.
With `CN1CCOCCOCCOc2ccccc2NC(=O)c2nc(cnc2N)-c2ccc(cc2)S1(=O)=O`, the growth is 46.1%.
For `COc1ccc(S(=O)(=O)NCCCNc2nccc(-c3c(-c4cccc(N)c4)nc4sccn34)n2)cc1`, the growth was 97.1%.
As for `COc1ccccc1N1CCN(CCn2c(=O)c3c(c4ccccc4n3C)n(C)c2=O)CC1`, the growth is 114%.
Still for that read-out and setting: then `COc1cnc2c(c1)C(=O)c1c-2n(CCCBr)c(=O)c2cc([N+](=O)[O-])ccc12`, with 5.15% (active); and `O=C(C[C@@H](C(=O)NCc1cccc(C(F)(F)F)c1)N1C(=O)[C@@H](N2C(=O)OC[C@@H]2c2ccccc2)[C@H]1/C=C/c1ccccc1)NC1CCN(Cc2ccccc2)CC1`, with 66.1%.
Still for that read-out and setting: then `CCCCCCNC(=O)Oc1ccc(/C(=C(\C)c2ccccc2)c2ccc(OCCN(CC)CC)cc2)cc1`, with 64.4%; and `CC#CC#Cc1cccc(=O)o1`, with 91.6%.
Same read-out and setting: then `CCCCCCCCCCCCNC(=O)[C@H]1CSC(c2ccc(OC)c(F)c2)N1` (stereo partly specified), with -96.6% (active).
`O=C(CN1CCN(c2cc3c(cc2F)c(=O)c(C(=O)N/N=C/c2ccccc2)cn3C2CC2)CC1)N/N=C\c1ccccc1`: the growth is 89.8%.
On to `CNc1nc(C)c(-c2nc(Nc3cccc(S(N)(=O)=O)c3)ncc2F)s1`, for which the growth is 29.2%.
Turning to `CC1=CC(=O)CC(C)(C)[C@@]1(O)/C=C/[C@@H](C)O`, the growth is 106%.
Take `CC(=O)Nc1ccc2c(c1)c(NC(C)=O)nn2C(=O)Nc1ccc(Cc2ccccc2)cc1`: the growth is 89.4%.
Turning to `Cn1c2ccccc2c2c3c(c4c5ccccc5[nH]c4c21)C(=O)N(N)C3=O`, the growth is 73%.
Same read-out and setting: then `COc1cc(OC)c(/C=C/C(=O)c2c(OC)cc(OC)cc2OC)c(OC)c1`, with 47.6%.
Same read-out and setting: then `CCCCCCCCCCCCCCCCCCNC(=O)[C@H]1CSC(c2ccc(OC)c(F)c2)N1` (stereo partly specified), with 76.9%.
Still for that read-out and setting: then `O=C1c2cc3c(cc2-c2c1c1cc(Cl)c(Cl)cc1c(=O)n2C[C@H](O)CO)OCO3`, with -51.8% (active); and `COc1cc2nc3cc([N+](=O)[O-])ccc3c(NCCCNCC(C)(C)O)c2cc1OC`, with -37.2% (active); and `CC(C)C1=C[C@@]23CC[C@@H]4[C@](C)(CCC[C@@]4(C)C(=O)OCC#CCN4CCCC4)[C@H]2C[C@@H]1[C@H]1C(=O)OC(=O)[C@H]13`, with 92%.
